Measured values: PubChem BioAssay (EPA / NIEHS)
Results filed as inconclusive are left out. Calls of active or inactive are those of the source. How the source made its calls, unless noted: active means hit-call score of the fitted dose curve at least 0.9, where 1 is the maximum; inactive means score below 0.9.

Tests used:
[1] = target: Paired box protein Pax-6 (Homo sapiens) (UniProt P26367); assay: ATG_Pax6_CIS: Attagene CIS-FACTORIAL HepG2 Assay for human Paired Box 6 (PAX6) (AID 2282956); settings: HepG2 CIS-FACTORIAL PAX6 reporter transcription, RNA readout; actives raise or lower the signal
Summary of the method: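 Fluorescent RT-PCR products separated by capillary electrophoresis report PAX6-linked promoter mRNA in HepG2 cells 24 h post-dose. Curves fitted bidirectionally, DMSO as negative control.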

[2] = ATG_PXRE_CIS: Attagene CIS-FACTORIAL HepG2 Assay for human Pregnane X Receptor Element (PXRE) (AID 2282957); settings: HepG2 Attagene CIS-FACTORIAL PXRE reporter, mRNA; actives raise or lower the signal
Summary of the method: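 Read-out: fluorescence of reporter-specific RT-PCR products resolved by capillary electrophoresis, fitted bidirectionally relative to DMSO. Human HepG2 liver cells carried transfected cis-promoter reporter units and were exposed to chemicals for 24 h.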

[3] = ATG_PPRE_CIS: Attagene CIS-FACTORIAL HepG2 Assay for human Peroxisome Proliferator-activated Response Element (PPRE) (AID 2282958); settings: HepG2 PPRE cis-element reporter, Attagene transcription factor profiling; actives raise or lower the signal
Summary of the method: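 DMSO served as negative control and baseline for bidirectional curve fitting. Signal came from PPRE-regulated reporter mRNA in HepG2 cells, measured 24 h post-dosing by RT-PCR, 6-FAM primer extension and capillary electrophoresis.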

[4] = ATG_RORE_CIS: Attagene CIS-FACTORIAL HepG2 Assay for human RAR-related Orphan Receptor Element (RORE) (AID 2282959); settings: HepG2 Attagene cis-factorial RORE reporter, mRNA; actives raise or lower the signal
Summary of the method: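 Transfect HepG2 with MRTUs; treat 24 h; extract RNA; RT with oligo(dT); PCR with reporter-specific primers; 6-FAM primer extension; HpaI digest 2 h at 37 C; capillary electrophoresis. Fit vs DMSO, bidirectional.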

[5] = ATG_Sox_CIS: Attagene CIS-FACTORIAL HepG2 Assay for human SRY-box transcription factor (SOX) (AID 2282960); settings: HepG2 Attagene cis-factorial SOX reporter, mRNA; actives raise or lower the signal
Summary of the method: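 Fluorescence-labelled cDNA fragments from reporter transcripts, sized by CE, give the signal. Cells: HepG2, transiently transfected with cis-regulated reporter units. Exposure 24 h; DMSO negative control; bidirectional curve fitting.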

[6] = target: Transcription factor Sp1 (Homo sapiens) (UniProt P08047); assay: ATG_Sp1_CIS: Attagene CIS-FACTORIAL HepG2 Assay for human Specificity Protein 1 (Sp1) (AID 2282961); settings: HepG2 Sp1 cis-reporter transcription, actives raise or lower the signal
Summary of the method: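 Chemicals are dosed onto HepG2 cells transfected with multiple cis-promoter reporter constructs, and after 24 h reporter RNA is reverse-transcribed, PCR-amplified and resolved by capillary electrophoresis for fluorescence quantitation; activity is scored up or down against DMSO.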

[7] = ATG_SREBP_CIS: Attagene CIS-FACTORIAL HepG2 Assay for human Sterol Regulatory Element Binding (SREBP) (AID 2282962); settings: HepG2 Attagene cis-factorial SREBP reporter, mRNA; actives raise or lower the signal
Summary of the method: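 Endogenous factor activity is measured in HepG2 through multiplexed reporter units under cis-element control. Following a 24 h incubation, reporter transcripts are reverse-transcribed, PCR-amplified and sized by capillary electrophoresis; activity is fitted in both directions relative to DMSO.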

[8] = target: Signal transducer and activator of transcription 3 (Homo sapiens) (UniProt P40763); assay: ATG_STAT3_CIS: Attagene CIS-FACTORIAL HepG2 Assay for human Signal Transducer and Activator of Transcription 3 (STAT3) (AID 2282963); settings: HepG2, Attagene cis-factorial STAT3 reporter transcription; actives raise or lower the signal
Summary of the method: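 Uses human liver HepG2 transiently carrying cis-regulated reporter transcription units. Following 24 h dosing, reporter mRNA induction was detected by RT-PCR and capillary electrophoresis, analysed bidirectionally versus DMSO.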

[9] = ATG_TA_CIS: Attagene CIS-FACTORIAL HepG2 Assay for human TA Basal Promoter (AID 2282964); settings: HepG2 Attagene CIS-factorial TA basal promoter reporter; actives raise or lower the signal
Summary of the method: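 Transient MRTU transfection of HepG2 preceded 24 h compound exposure. Reporter mRNA levels were then read by RT-PCR with capillary electrophoresis, and this background-control endpoint was fitted bidirectionally to DMSO.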

[10] = ATG_TAL_CIS: Attagene CIS-FACTORIAL HepG2 Assay for human TAL Basal Promoter (AID 2282966); settings: HepG2 Attagene cis-factorial TAL promoter reporter; actives raise or lower the signal;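 further: background control endpoint measuring basal TAL promoter reporter mRNA not a specific factor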
Summary of the method: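 HepG2, transient MRTU transfection, 24 h compound exposure; RNA → oligo(dT) RT → PCR → 6-FAM primer extension → HpaI digest → CE fluorescence. Bidirectional curve fit vs DMSO. Background-control readout.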

[11] = ATG_TGFb_CIS: Attagene CIS-FACTORIAL HepG2 Assay for human Transforming Growth Factor (TGF) (AID 2282967); settings: HepG2 Attagene CIS TGFb reporter, mRNA transcription; actives raise or lower the signal
Summary of the method: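 After a 24-hour incubation with compound, transfected HepG2 cells were lysed for RNA; reporter cDNA was amplified, fluorescently end-labeled and separated by CE. DMSO served as baseline for bidirectional fits.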

[12] = ATG_VDRE_CIS: Attagene CIS-FACTORIAL HepG2 Assay for human Vitamin D Receptor Element (VDRE) (AID 2282968); settings: HepG2 VDRE cis-reporter transcription, actives raise or lower the signal
Summary of the method: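 Transfected HepG2 reporter cells, chemical treatment 24 h. RNA isolated, cDNA amplified with reporter-specific primers, products analysed by capillary electrophoresis. Endpoint fitted in both directions versus DMSO.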

[13] = target: X-box-binding protein 1 (Homo sapiens) (UniProt P17861); assay: ATG_Xbp1_CIS: Attagene CIS-FACTORIAL HepG2 Assay for human X-box Binding Protein 1 (XBP1) (AID 2282972); settings: HepG2 XBP1 cis-element reporter, Attagene multiplex; actives raise or lower the signal
Summary of the method: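 Multiplexed cis-reporter readout in transfected HepG2 liver cells. Exposure lasted 24 hours. Activity in either direction was fitted against DMSO as negative control and baseline.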

[14] = ATG_TCF_b_cat_CIS: Attagene CIS-FACTORIAL HepG2 Assay for human T-Cell-Factor with beta-catenin (TCF/b-cat) (AID 2282965); settings: HepG2 TCF/beta-catenin cis-reporter transcription, actives raise or lower the signal
Summary of the method: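 Using capillary electrophoresis as the read-out, labelled reporter cDNA fragments from transiently transfected HepG2 were sized and quantified. Exposure lasted 24 hours; activity in either direction was referenced to DMSO.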

[15] = target: Steroid hormone receptor ERR1 (Homo sapiens) (UniProt P11474); assay: ATG_ERRa_TRANS: Attagene TRANS-FACTORIAL HepG2 Assay for human Estrogen-Related Receptor alpha (ERRa) (AID 2282971; active means hit-call score of the fitted dose curve at least 0.9, where 1 is the maximum); settings: HepG2 Attagene TRANS reporter, ERRa transactivation
Summary of the method: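 Transfected HepG2, 24 h dosing, ERRa-Gal4 chimera driving GAL4-UAS reporter. Readout: reporter mRNA via RT-PCR plus capillary electrophoresis (fluorescence). Positive direction vs DMSO control.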

[16] = target: Nuclear receptor subfamily 1 group I member 3 (Homo sapiens) (UniProt Q14994); assay: ATG_CAR_TRANS: Attagene TRANS-FACTORIAL HepG2 Assay for human Constitutive Androstane Receptor (CAR) (AID 2282969; active means hit-call score of the fitted dose curve at least 0.9, where 1 is the maximum;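 further: activators raise reporter mRNA above DMSO so AC50 marks induction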); settings: HepG2 Attagene TRANS-FACTORIAL CAR reporter
Summary of the method: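 Steps: transient transfection of HepG2 with multiple GAL4-UAS reporter units; 24 h compound incubation; RNA isolation, RT-PCR, 6-FAM primer extension, HpaI digest; capillary electrophoresis. Gain-of-signal relative to DMSO negative control.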

[17] = ATG_M_19_TRANS: Attagene TRANS-FACTORIAL HepG2 Assay for M19 Transcription Factor (Internal Marker) (AID 2282974; active means hit-call score of the fitted dose curve at least 0.9, where 1 is the maximum); settings: HepG2 Attagene TRANS-FACTORIAL M19 internal marker reporter
Summary of the method: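 Multiplexed TRANS format: HepG2 liver cells bearing transient GAL4-UAS reporter units, chemical treatment 24 h, reporter transcripts quantified by RT-PCR plus capillary electrophoresis. DMSO defines baseline.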

[18] = target: Estrogen-related receptor gamma (Homo sapiens) (UniProt P62508); assay: ATG_ERRg_TRANS: Attagene TRANS-FACTORIAL HepG2 Assay for human Estrogen-Related Receptor gamma (ERRg) (AID 2282977; active means hit-call score of the fitted dose curve at least 0.9, where 1 is the maximum;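 further: hits increase reporter signal over DMSO so potencies reflect activators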); settings: HepG2 Attagene TRANS reporter, ERRg transactivation
Summary of the method: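 Exogenous NR-Gal4 chimera activity was assessed in HepG2 cells bearing transfected GAL4-UAS reporters. After 24 h dosing, total RNA underwent RT-PCR, fluorescent primer extension and HpaI digestion before capillary electrophoresis, with gain of signal scored against DMSO.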

[19] = target: Glucocorticoid receptor (Homo sapiens) (UniProt P04150); assay: ATG_GR_TRANS: Attagene TRANS-FACTORIAL HepG2 Assay for human Glucocorticoid Receptor (GR) (AID 2282978; active means hit-call score of the fitted dose curve at least 0.9, where 1 is the maximum;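 further: activators score as hits since higher reporter transcript over DMSO is fitted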); settings: HepG2 Attagene TRANS GR reporter, mRNA transcription
Summary of the method: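 Transiently transfected HepG2 cells express chimeric NR-GAL4 proteins acting on GAL4-UAS reporter units. Compounds are applied for 24 h. mRNA induction over DMSO is measured by capillary electrophoresis.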

[20] = ATG_GAL4_TRANS: Attagene TRANS-FACTORIAL HepG2 Assay for GAL4 (Internal Marker) (AID 2282976; active means hit-call score of the fitted dose curve at least 0.9, where 1 is the maximum); settings: HepG2 Attagene TRANS GAL4 internal marker reporter
Summary of the method: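 RT-PCR/capillary electrophoresis readout of reporter mRNA. HepG2, transient MRTU transfection (GAL4-UAS reporters), 24 h compound exposure. Background-control endpoint, positive direction vs DMSO baseline.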

Measured: AC50

Chain of Paired box protein Pax-6 (Homo sapiens) (P26367 whole entry, looked up): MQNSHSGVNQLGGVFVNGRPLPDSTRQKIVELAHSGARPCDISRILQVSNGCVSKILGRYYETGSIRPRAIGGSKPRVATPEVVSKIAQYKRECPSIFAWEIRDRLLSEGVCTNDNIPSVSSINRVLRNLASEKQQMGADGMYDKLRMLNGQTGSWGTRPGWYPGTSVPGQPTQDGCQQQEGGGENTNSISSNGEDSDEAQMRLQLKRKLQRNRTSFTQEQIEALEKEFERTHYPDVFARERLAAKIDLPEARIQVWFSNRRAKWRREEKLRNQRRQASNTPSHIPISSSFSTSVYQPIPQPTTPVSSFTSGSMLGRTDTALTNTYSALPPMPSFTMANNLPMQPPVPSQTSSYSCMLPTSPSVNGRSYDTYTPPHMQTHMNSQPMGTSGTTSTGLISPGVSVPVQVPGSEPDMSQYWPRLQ
Chain of Steroid hormone receptor ERR1 (Homo sapiens) (P11474 whole entry, looked up, the tested form may be a part): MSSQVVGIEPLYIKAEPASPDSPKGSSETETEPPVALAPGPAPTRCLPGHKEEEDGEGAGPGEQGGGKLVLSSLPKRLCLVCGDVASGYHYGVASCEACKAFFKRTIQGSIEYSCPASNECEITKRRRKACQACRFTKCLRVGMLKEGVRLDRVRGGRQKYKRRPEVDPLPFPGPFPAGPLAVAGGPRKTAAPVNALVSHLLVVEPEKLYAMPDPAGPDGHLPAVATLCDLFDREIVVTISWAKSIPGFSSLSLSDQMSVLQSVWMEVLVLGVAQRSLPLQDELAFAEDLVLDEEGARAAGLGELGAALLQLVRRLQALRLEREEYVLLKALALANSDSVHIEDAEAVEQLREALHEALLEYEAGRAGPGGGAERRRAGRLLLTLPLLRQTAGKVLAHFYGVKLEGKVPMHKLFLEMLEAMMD
Chain of Signal transducer and activator of transcription 3 (Homo sapiens) (P40763 whole entry, looked up): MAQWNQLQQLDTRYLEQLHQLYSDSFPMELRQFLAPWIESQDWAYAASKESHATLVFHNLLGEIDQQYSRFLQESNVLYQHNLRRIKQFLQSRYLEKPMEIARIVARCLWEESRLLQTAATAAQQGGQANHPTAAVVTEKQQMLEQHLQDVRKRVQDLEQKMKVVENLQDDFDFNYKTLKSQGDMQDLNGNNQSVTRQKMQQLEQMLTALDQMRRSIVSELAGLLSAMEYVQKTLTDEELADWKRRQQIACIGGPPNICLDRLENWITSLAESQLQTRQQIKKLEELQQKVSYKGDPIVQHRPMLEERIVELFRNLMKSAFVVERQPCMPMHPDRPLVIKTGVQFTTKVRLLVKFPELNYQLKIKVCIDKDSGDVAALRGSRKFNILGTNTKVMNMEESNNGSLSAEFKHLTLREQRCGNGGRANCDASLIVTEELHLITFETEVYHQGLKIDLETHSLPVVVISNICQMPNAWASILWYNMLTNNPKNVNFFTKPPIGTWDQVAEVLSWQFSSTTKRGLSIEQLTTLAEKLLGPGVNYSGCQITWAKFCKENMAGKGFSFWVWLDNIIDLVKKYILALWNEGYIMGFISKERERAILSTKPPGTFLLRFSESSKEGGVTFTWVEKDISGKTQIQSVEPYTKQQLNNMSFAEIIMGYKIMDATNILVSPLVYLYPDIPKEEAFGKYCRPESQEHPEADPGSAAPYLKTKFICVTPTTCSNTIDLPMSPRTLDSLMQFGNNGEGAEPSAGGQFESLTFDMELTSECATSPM
Chain of Transcription factor Sp1 (Homo sapiens) (P08047 whole entry, looked up): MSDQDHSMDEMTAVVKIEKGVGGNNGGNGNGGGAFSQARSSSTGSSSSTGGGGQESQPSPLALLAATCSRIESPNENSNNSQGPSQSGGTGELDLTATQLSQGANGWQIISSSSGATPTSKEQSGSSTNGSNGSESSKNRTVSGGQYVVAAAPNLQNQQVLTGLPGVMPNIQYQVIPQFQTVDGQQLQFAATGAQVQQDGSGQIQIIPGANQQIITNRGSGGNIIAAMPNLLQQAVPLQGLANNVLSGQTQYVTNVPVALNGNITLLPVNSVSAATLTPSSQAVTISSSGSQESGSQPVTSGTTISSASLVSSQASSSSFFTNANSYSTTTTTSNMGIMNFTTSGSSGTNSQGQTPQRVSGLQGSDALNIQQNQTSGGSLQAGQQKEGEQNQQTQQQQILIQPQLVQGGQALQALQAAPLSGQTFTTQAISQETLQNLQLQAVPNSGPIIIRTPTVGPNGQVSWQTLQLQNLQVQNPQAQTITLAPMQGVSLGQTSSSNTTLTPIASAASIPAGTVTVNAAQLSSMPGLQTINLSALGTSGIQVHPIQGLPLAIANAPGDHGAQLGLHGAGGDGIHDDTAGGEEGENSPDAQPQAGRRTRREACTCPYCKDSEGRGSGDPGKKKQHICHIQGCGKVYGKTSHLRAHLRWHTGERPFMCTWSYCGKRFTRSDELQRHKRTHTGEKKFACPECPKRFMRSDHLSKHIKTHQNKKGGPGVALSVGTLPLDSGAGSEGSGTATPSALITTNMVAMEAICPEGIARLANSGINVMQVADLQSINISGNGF
Chain of Glucocorticoid receptor (Homo sapiens) (P04150 whole entry, looked up, the tested form may be a part): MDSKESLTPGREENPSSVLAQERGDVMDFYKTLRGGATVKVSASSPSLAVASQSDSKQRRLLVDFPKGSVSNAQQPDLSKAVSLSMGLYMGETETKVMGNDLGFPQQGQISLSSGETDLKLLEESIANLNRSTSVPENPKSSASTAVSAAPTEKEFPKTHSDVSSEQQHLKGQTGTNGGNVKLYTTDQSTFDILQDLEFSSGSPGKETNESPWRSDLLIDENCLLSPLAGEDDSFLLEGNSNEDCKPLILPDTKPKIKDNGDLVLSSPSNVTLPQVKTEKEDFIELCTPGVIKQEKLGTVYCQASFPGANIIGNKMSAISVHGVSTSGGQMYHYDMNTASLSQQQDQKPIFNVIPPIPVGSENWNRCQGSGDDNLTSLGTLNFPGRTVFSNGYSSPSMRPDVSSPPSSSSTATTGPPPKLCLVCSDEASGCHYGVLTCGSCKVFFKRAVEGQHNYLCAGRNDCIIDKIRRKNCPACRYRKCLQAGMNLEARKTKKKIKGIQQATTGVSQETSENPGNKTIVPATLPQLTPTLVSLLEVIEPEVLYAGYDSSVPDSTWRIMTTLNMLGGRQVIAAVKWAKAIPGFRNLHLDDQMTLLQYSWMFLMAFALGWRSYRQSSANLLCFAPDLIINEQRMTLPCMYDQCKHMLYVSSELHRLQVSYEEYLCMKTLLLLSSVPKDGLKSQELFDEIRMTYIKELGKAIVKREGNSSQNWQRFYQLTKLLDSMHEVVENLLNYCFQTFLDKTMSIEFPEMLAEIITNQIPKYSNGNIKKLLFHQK
Chain of X-box-binding protein 1 (Homo sapiens) (P17861 whole entry, looked up): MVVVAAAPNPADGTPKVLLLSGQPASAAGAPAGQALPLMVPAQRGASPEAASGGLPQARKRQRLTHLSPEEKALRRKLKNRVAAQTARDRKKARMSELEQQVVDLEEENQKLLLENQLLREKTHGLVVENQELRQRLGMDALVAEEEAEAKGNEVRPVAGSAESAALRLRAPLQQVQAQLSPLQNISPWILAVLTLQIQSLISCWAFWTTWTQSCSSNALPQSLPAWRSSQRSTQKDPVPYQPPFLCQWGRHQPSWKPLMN
Chain of Nuclear receptor subfamily 1 group I member 3 (Homo sapiens) (Q14994 whole entry, looked up, the tested form may be a part): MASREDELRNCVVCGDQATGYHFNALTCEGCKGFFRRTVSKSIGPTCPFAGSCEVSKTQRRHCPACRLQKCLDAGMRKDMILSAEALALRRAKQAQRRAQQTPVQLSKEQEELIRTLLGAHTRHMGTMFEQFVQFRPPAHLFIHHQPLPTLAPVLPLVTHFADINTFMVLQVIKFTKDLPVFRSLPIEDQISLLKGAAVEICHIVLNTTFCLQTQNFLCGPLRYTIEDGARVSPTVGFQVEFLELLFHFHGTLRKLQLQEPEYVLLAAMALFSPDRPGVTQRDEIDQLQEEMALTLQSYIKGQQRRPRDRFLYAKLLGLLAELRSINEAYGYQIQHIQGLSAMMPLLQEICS
Chain of Estrogen-related receptor gamma (Homo sapiens) (P62508 whole entry, looked up, the tested form may be a part): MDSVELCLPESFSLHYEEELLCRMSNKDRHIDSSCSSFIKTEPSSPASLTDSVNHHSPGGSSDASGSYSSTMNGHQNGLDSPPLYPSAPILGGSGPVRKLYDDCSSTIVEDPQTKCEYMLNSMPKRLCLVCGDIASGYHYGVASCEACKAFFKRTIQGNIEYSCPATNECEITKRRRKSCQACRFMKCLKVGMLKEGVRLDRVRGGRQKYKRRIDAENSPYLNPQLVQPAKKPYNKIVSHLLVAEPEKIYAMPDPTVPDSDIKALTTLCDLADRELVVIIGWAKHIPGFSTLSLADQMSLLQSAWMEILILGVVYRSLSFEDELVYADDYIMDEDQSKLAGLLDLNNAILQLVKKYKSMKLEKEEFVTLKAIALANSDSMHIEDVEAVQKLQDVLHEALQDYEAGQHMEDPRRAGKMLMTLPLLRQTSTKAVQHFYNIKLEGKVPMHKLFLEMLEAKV

CCCCCC(=O)CC
inactive: [1] | [3] | [4] | [5] | [6] | [7] | [8] | [9] | [10] | [11] | [12] | [13]
active: [2] 33.4 µM

O=[N+]([O-])c1cccc(Cl)c1
inactive: [1] | [2] | [3] | [4] | [5] | [7] | [8] | [9] | [14] | [10] | [11] | [12] | [15] | [13]

CCCCCCCC(=O)OCCCCCC
active: [2] 28.2 µM
inactive: [1] | [3] | [4] | [5] | [6] | [7] | [8] | [14] | [11] | [12] | [16] | [15] | [13] | [17]

O=[N+]([O-])c1ccc(O)cc1C(F)(F)F
active: [2] 84.1 µM | [4] 49 µM | [6] 100 µM | [10] 26.8 µM | [13] 31 µM
inactive: [1] | [3] | [5] | [8] | [14] | [11] | [12] | [15] | [17] | [18] | [19]

C[C@H]1C[C@@H](O)CC(C)(C)C1
inactive: [1] | [3] | [4] | [5] | [6] | [8] | [9] | [14] | [10] | [11] | [12] | [16] | [13] | [17] | [20] | [18] | [19]
active: [2] 68.4 µM

CCC(Cl)C(Cl)C(Cl)CC(Cl)C(Cl)C(C)Cl (stereo not drawn)
inactive: [1] | [3] | [4] | [5] | [6] | [7] | [8] | [9] | [14] | [13] | [19]
active: [2] 0.885 µM | [11] 64.6 µM | [12] 3.17 µM

C=C(C)C(=O)OCCOC1CC2CC1C1C=CCC21 (stereo not drawn)
inactive: [1] | [2] | [3] | [4] | [5] | [6] | [7] | [8] | [10] | [11] | [12] | [15] | [13] | [20]

ON=C1CCCCC1
inactive: [1] | [2] | [3] | [4] | [5] | [6] | [7] | [8] | [14] | [10] | [11] | [12] | [16] | [15] | [13] | [20]

CC(C)=CCCC(C)CC(=O)O (stereo not drawn)
inactive: [1] | [3] | [4] | [5] | [6] | [8] | [9] | [10] | [11] | [12] | [16] | [13]
active: [2] 27.3 µM

CC(CN=Cc1ccccc1O)N=Cc1ccccc1O (stereo not drawn)
active: [10] 25.9 µM
inactive: [1] | [2] | [3] | [4] | [5] | [7] | [8] | [14] | [11] | [16] | [13] | [19]

CC(C)(C)OC(=O)c1ccc(O)cc1
inactive: [1] | [2] | [5] | [7] | [8] | [9] | [14] | [10] | [11] | [19]
active: [3] 87.7 µM | [4] 72.5 µM | [12] 45.4 µM | [13] 70.3 µM

CC(C)C(OC(=O)c1ccccc1)C(C)(C)COC(=O)c1ccccc1 (stereo not drawn)
inactive: [1] | [3] | [5] | [6] | [7] | [8] | [9] | [14] | [10] | [11] | [16] | [13] | [17]
active: [2] 1.27 µM | [12] 1.52 µM

C[C@H]1O[C@@H](O[C@H]2[C@@H](O)C[C@H](O[C@H]3[C@@H](O)C[C@H](O[C@H]4CC[C@@]5(C)[C@H](CC[C@@H]6[C@@H]5C[C@@H](O)[C@]5(C)[C@@H](C7=CC(=O)OC7)CC[C@]65O)C4)O[C@@H]3C)O[C@@H]2C)C[C@H](O)[C@@H]1O
inactive: [3] | [5] | [10] | [11] | [17] | [19]
active: [1] 0.0811 µM | [2] 0.271 µM | [6] 0.042 µM | [7] 0.0822 µM | [8] 3.54 µM | [14] 1.03 µM | [12] 0.226 µM | [13] 0.141 µM

CCCCCCCCCCCCN1CCCCCC1=O
active: [2] 1.46 µM
inactive: [1] | [3] | [5] | [6] | [7] | [8] | [9] | [14] | [10] | [11] | [12] | [16] | [19]
